Source: PubChem BioAssay AID1159606 (Sanford-Burnham Center for Chemical Genomics, 2016)
Screen size: about 360,000 compounds; about 7,300 (2%) were called active. This is one part of a sample in which actives are shown more often than they occur. Unmarked numbers belong to inactive results. Rule as the data show it: active = inhibition above about 50%; inactive = the rest.

Experiment: blockers of TWEAK-induced Fn14 reporter activity – luciferase reporter cells, uHTS, primary screen (AID 1159606)
Conditions: TWEAK-stimulated Fn14 reporter cells, luciferase luminescence, 8 h; at 10 µM; hits give high values

SMILES	inhibition
Cc1ccc(C(=O)CSc2ccccc2C(=O)O)cc1	53.3% (active)
Cn1cc(C2OC(=O)c3ccccc32)c2ccccc21 (stereo unspecified)	38.7%
O=C(NCCC1=CCCCC1)c1ccc(Cl)c([N+](=O)[O-])c1	-14.2%
S=C(NCc1ccco1)Nc1ccc2c(c1)OCCO2	2.21%
Cc1ccccc1S(=O)(=O)N1[C@@H](c2cccc(Cl)c2)C(C(=O)OC(C)(C)C)=CC[C@H]1c1ccc(Cl)cc1	-24.3%
Cc1noc(C)c1C(=O)N(CC(=O)NC1CCCC1)Cc1ccccc1F	-13.7%
COc1ccc(C(=O)n2nc(C)c(Br)c2C)cc1OC	-7.65%
Cc1ccc(OCCCC(=O)N2CCOCC2)c(C)c1	-41.6%
Cc1cccc(N=C2SC(C)CN2C(=O)CN2C(=O)NC3(CCCC3)C2=O)c1 (stereo unspecified)	5.82%
CCn1c(Cc2ccc(OC)cc2)nnc1SCC(=O)Nc1ccc(N2CCOCC2)cc1	4.78%
CC(C)(C)OC(=O)NCCCCCC(=O)N/N=C/c1coc2ccccc2c1=O	-1.48%
O=C(Nc1nnc(COc2ccccc2)s1)Nc1ccccc1F	62.4% (active)
CSc1nc(-c2ccccc2)nc(C(Cl)Cl)n1	65.2% (active)
CC1(C)OC(=O)C2=C(C[C@@H](C3CC3)O[C@H]2c2ccc(Cl)cc2)O1	7.97%
CC(C)Oc1ccc(Cc2n[nH]c(=S)n2Cc2ccccc2)cc1Cl	92.2% (active)
CC(=O)Nc1ccc(S(=O)(=O)Nc2nc3n(n2)C(c2ccccc2)CC(=O)N3)cc1 (stereo unspecified)	-1.82%
COc1ccccc1C(=O)NCCn1cc(SCC(=O)NCc2ccco2)c2ccccc21	8.15%
Cc1ccc(S(=O)(=O)Nc2ccccc2CNc2c(C)n(C)n(-c3ccccc3)c2=O)cc1	12.4%
COc1ccc(CCNC(=O)COC(=O)Cc2cccc(F)c2)cc1	-0.83%
NC(=O)COC(=O)c1sc2cc(F)ccc2c1Cl	-16.4%
COc1ccc(CN(Cc2ccco2)S(=O)(=O)c2ccc(S(=O)(=O)N3CCCC3)cc2)cc1	-30.2%
CCC(C)N(C(=O)CSc1nnnn1-c1ccccc1OC)C1CCS(=O)(=O)C1 (stereo unspecified)	14.9%
COc1ccc(CCN2CC(C(=O)NCCN3CCNC3=O)CCC2=O)cc1 (stereo unspecified)	-4.1%

SMILES	inhibition
Cn1c(N)c(C(=O)COC(=O)c2ccccc2NCc2ccco2)c(=O)n(C)c1=O	22.6%
Cc1ccc(NC(=O)CSc2nn3c(=O)c(C)nnc3s2)cc1Cl	8.21%
Cc1ccc([C@H]2C[C@H](O)[C@@H](n3cc(COC(=O)c4ccccc4)nn3)CN2C(=O)C2CCCCC2)cc1	21%
CC(=O)c1c(C)[nH]c(C(=O)OCC(=O)Nc2sc3c(c2C#N)CCCC3)c1C	64.3% (active)
Cc1cc(C(=O)COC(=O)C2CC2)c(C)n1-c1ccc(F)cc1	95.2% (active)
COc1ccccc1CNC(=O)C1CCN(S(=O)(=O)c2ccc3c(c2)OCCO3)CC1	10.5%
COc1ccc(NC(C(=O)Nc2cccc(C(C)=O)c2)c2ccccc2)cc1 (stereo unspecified)	-31.7%
Cc1cc(C)c(C#N)c(SCC(=O)N(CC(C)C)C2CCS(=O)(=O)C2)n1 (stereo unspecified)	4.51%
Cc1oc2cc(Br)c(O)c(Br)c2c1C(=O)c1ccccc1	-24.8%
CCN(CC)C(=O)CC1(c2ccccc2OC)CCOC(C(C)C)C1 (stereo unspecified)	-4.31%
COC(=O)c1ccc2nc(-c3ccccc3)c(Cc3ccc(OC)cc3C)n2c1	-3.6%
Cc1ccsc1C(=O)OCC(=O)Nc1cccc(F)c1	-31.6%
CC(CO)NCC12CC3CC(CC(C3)C1)C2 (stereo unspecified)	13.3%
O=C(/C=C\c1cn(-c2ccccc2)nc1-c1cccs1)N1CCOCC1	98.4% (active)
CN(C)S(=O)(=O)c1ccc(N2CCCC2)c(C(=O)Nc2cccc(F)c2)c1	0.2%
COc1ccc(C(=O)O)cc1S(=O)(=O)NCc1cccnc1	16.8%
Cc1ccc(NC(=O)c2cccc(S(=O)(=O)N3CCCc4ccccc43)c2)nc1	58.7% (active)
Cn1c(N2CCOCC2)c(C=O)c2ccccc21	-2.19%
O=C(Nc1nnc(C2CC2)s1)c1ccccn1	65.5% (active)
CCOC(=O)c1sc2nc(C)nc(Nc3ccc(OC)c(OC)c3)c2c1C	10.5%
Brc1ccc(-c2noc(-c3ccccc3)n2)o1	-28%
CCCCN(C)CCNC(=O)C1CCCN(S(=O)(=O)c2cccc3nsnc23)C1 (stereo unspecified)	-0.5%
O=C(Nc1ccc(N2CCCC2=O)cc1)c1cncc(Br)c1	50.3% (active)

SMILES	inhibition
COC(=O)C1[C@H]2SC(C)(C)C(C(=O)OC)N2C(=O)N1Cc1nc2ccccc2s1 (stereo partly specified)	10%
OC[C@@H]1CN(Cc2ccc(F)cc2)C[C@H](n2cnc3c(NC4CCCC4)ncnc32)O1	0.72%
Cc1cc(C)cc(C(=O)OCC(=O)NCCNC(=O)COC(=O)c2cc(C)cc(C)c2)c1	-2.52%
O=C(CNc1ccccc1N1CCCC1=O)Nc1cc(Cl)ccc1-n1cncn1	2.85%
COc1cc2c(cc1OC)/C(=C/C(=O)c1ccc(NC(C)=O)cc1)NCC2	-11.2%
COc1cc(C(=O)NCc2nnc(SCC(=O)c3ccc(Cl)cc3)o2)cc(OC)c1OC	-10.8%
COc1cc(N2C(=O)CSC2=S)cc(OC)c1OC	58.5% (active)
Cc1c(NC(=O)C(C)OC(=O)c2ccccc2O)c(=O)n(-c2ccccc2)n1C (stereo unspecified)	2.88%
Cc1nc(N)nc(Cl)c1CCC1OCCO1	-6.2%
O=C(Nc1ccc(N2CCOCC2)cc1)c1cccc2c(-c3ccc(F)c(F)c3)coc12	-28%
Cc1cc2nc(-c3ccc(NC(=O)c4cccnc4)cc3)oc2cc1C	52.2% (active)
COc1cccc(N(CC(=O)NC2CCCCCC2)S(=O)(=O)c2ccccc2)c1	-34.4%
CC1(C(=O)O)CCCN(C(=O)/C=C/c2ccccc2)C1 (stereo unspecified)	3.38%
CC1CC(=O)Nc2ccccc2N1C(=O)COc1ccc2cc(Br)ccc2c1 (stereo unspecified)	-17.9%
COc1cccc(-c2ccc(SCC(=O)N3CCN(c4ccccc4)CC3)nn2)c1	-23.8%
CCOc1cc2[nH]c(=S)n(CCN3CCCCC3C)c(=O)c2cc1OCC (stereo unspecified)	-2.73%
O=C(CSc1nc2ccccc2c(=O)n1-c1ccccc1F)N1CCOCC1	0.72%
Cc1ccc(C)c(N2CCN(C(=O)CCCCCn3c(=S)[nH]c4ccc(N5CCOCC5)cc4c3=O)CC2)c1	88.1% (active)
CC(=O)c1nc(N2C(=O)C3CC=C(C)CC3C2=O)sc1C (stereo unspecified)	-2.22%
CN(c1ccccc1)S(=O)(=O)c1cc(C(=O)N2CCN(c3ncccn3)CC2)ccc1Cl	-62.5%
CN(C)c1nc(=Nc2cccc(Cl)c2)ss1	5.73%
COc1ccc(-c2csc(Nc3ccccn3)n2)cc1	68.4% (active)
CC(=O)N1CCN(S(=O)(=O)c2c(F)cc(F)c(Cl)c2F)CC1	-11.6%

SMILES	inhibition
CC(C)=CC(=O)Nc1nnc(-c2ccc(F)cc2)s1	-55.7%
O=C(COC(=O)c1ccccc1)c1ccc2c(c1)OCCO2	77.6% (active)
O=C(/C=C/c1ccc(Cl)c([N+](=O)[O-])c1)c1ccc(O)cc1	84.1% (active)
Cc1ccc2cc3cc(C(=O)N4CCCCCC4)oc3nc2c1	50.1% (active)
CC1(C)OC(=O)C2=C(C[C@@H](C3CCCCC3)O[C@@H]2c2ccc(Cl)cc2)O1	-5.53%
CN(C)Cc1ccc(F)cc1Sc1cc(Cl)ccc1Cl	5.28%
CCOC(=O)[C@]12CCCC=C1N(Cc1ccc(Cl)cc1Cl)C(=O)[C@H](CC(=O)N1CCCCC1)C2	7.58%
CCCCNc1c(-c2cccc(Sc3ccc(OC)cc3)c2)nc2ccccn12	53.7% (active)
CCOC(=O)C1=C(NC(=S)NC(=O)c2ccccc2)c2ccccc2CC1(C)C	4.16%
CCn1cc(CN2CCCC(CNS(=O)(=O)Cc3ccccc3)C2)cn1 (stereo unspecified)	1.85%
COc1cccc2c(O)cc(=O)n(C)c12	15.4%
O=C(CCCCCn1c(=O)[nH]c2ccccc2c1=O)NCCc1c[nH]c2ccccc12	35%
O=C(Nc1ccc2c(c1)OCO2)C1CC1(Cl)Cl (stereo unspecified)	-7.08%
CCN(CC)CCn1c(=S)[nH]c2ncccc2c1=O	11.7%
O=C(CSc1nnc(-c2cccnc2)n1Cc1ccco1)c1ccc(Cl)c(Cl)c1	62.2% (active)
S=C(Nc1cccnc1)Nc1ccccn1	-12.4%
Cc1ccc(Cn2cc(C(=O)NN)c(=O)c3ccc(F)cc32)cc1	-2.98%
CC1(C(=O)NS(=O)(=O)c2ccccc2)CCN1C(=O)C1CCCCC1 (stereo unspecified)	-10.4%
CCNC(=S)NNC(=O)c1ccc2ncccc2c1	1.76%
Cc1cc(Br)ccc1NC(=O)c1sc2ncn(CC(=O)N3CCN(c4ccccn4)CC3)c(=O)c2c1C	9.08%
COc1cccc(CC2(CO)CCCN(CC3=Cc4cc(OC)ccc4OC3)C2)c1 (stereo unspecified)	37.8%
N#Cc1ccc(OCC(=O)Nc2nc(-c3ccccn3)cs2)cc1	-7.26%
